# Laboratory results from PubChem BioAssay (NCATS).
# Results filed as inconclusive are left out. Active and inactive are the calls of the source. Calls come from the whole dose curve; as a rule, active = well fitted curve in the direction sought with a large enough effect; inconclusive = small, poorly fitted or top-dose-only effect, or effect the other way, or another doubt; inactive = no such curve, though single readings can be large or run the other way. Bridge positions count the residues as written; N and C are the ends. Square brackets hold non-standard residues; d marks the D form. Side chains are listed from the residue outwards. Peptide text beside a SMILES is read from it. * marks the point of attachment. Phg(4-OMe) = COc1ccc([C@H](N)C(=O)O)cc1; d(aIle) = CC[C@H](C)[C@@H](N)C(=O)O; d(aThr) = C[C@@H](O)[C@@H](N)C(=O)O; NMeF = CN[C@@H](Cc1ccccc1)C(=O)O; Isobutyryl = CC(C)C(=O)*
# Test: 10-beta competent E. coli microbial cell viability qHTS against the NCATS CANVASS Library (AID 1347376); note: 0% is about no effect
# Conditions: E. coli 10-beta viability, BacTiter-Glo ATP luminescence, overnight; series mostly up to 46.1 µM
# Outline: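 Overnight 37C exposure of 10-beta E. coli (0.2 OD) to an 11-point concentration series; ATP-based luminescence after 20 min room-temperature reagent incubation; daunomycin as control.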
Compound,outcome,"activity change, negative = cytotoxic"
O=C1CC2OCC=C3CN4C5CC3C2[C@@H]2N1c1ccccc1[C@]52C[C@@H]4C1=C[C@H]2C3CC4N(CC[C@@]45c4ccccc4N(C1=O)[C@@H]25)C/C3=C/CO (stereo partly specified),inactive,
CCC(=O)CCCCC[C@@H]1NC(=O)[C@H]2CCCCN2C(=O)[C@H](C(C)C)NC(=O)[C@H](Cc2cn(OC)c3ccccc23)NC1=O,inactive,
C/C(=C\[C@H](C)C(=O)CCCC1CC(=O)NC(=O)C1)[C@@H]1OC(=O)/C=C/CC/C=C/[C@H](O)[C@@H](O)[C@@H]1C,inactive,
C/C=C(/C)c1c(Cl)c(O)c(C)c2c1Oc1c(Cl)c(O)c(Cl)c(C)c1C(=O)O2,inactive,
C=C[C@@]1(C)CC[C@@H]([C@H](C)C(=O)/C=C/C(C)(C)O)O1,inactive,
C=CC(CCCCC)C1C(=O)NC(=O)C1C(=O)C1C(/C=C/C)C=CC2CC(C(=O)O)CC(C)C21 (stereo unspecified),inactive,
C=C1CC[C@@H](O[C@H]2C[C@@](O)([C@H](C)NC(=O)c3[nH]c(C)c(Cl)c3Cl)[C@H](O)[C@@H](C)O2)[C@@H]2C=C[C@H](C)C(/C(O)=C3/C(=O)[C@H](C(C)C)N([C@@H]4O[C@H](C)[C@H](OC(N)=O)[C@H](OC(C)=O)[C@@H]4OC)C3=O)[C@@H]12 (stereo partly specified),inactive,
COc1ccc([C@@H]2CC(=O)c3c(cc(O)c(C/C=C(\C)CCC=C(C)C)c3O)O2)cc1,,-2.49% [at 9.19 µM] (inactive)
O=c1cc(-c2ccc(O)c(O)c2)oc2cc(O[C@@H]3O[C@H](CO)[C@@H](O)[C@H](O)[C@H]3O)cc(O)c12,inactive,
CC[C@H](C)[C@H]1NC(=O)[C@@H](NC(=O)C(C)C)[C@@H](C)OC(=O)[C@H](COC(=O)CNC(C)=O)NC(=O)[C@@H]([C@@H](C)O)NC(=O)[C@H](Cc2ccccc2)N(C)C(=O)[C@H](c2ccc(OC)cc2)NC1=O (Isobutyryl-T[d(aIle)][Phg(4-OMe)][NMeF][d(aThr)]S([Gly-Ac]); ester 1-C),inactive,
C[n+]1cc2cc(C(N)=O)[nH]c3c(=N)c(Cl)c(N)c1c23,inactive,
C/C1=C/[C@@H](C)[C@H](O)[C@@H](O)/C=C/CC/C=C/C(=O)O[C@@H]1[C@H](C)C(=O)CCCC1CC(=O)NC(=O)C1,inactive,
CC(=O)Oc1cc2c(c(OC(C)=O)c1C1CCc3cc(Cl)c(Cl)n31)C(=O)n1c-2cc(Cl)c1Cl (stereo unspecified),inactive,
COc1ccc2[nH]c3c(c2c1)CCN1C[C@H]2C[C@@H](OC(=O)c4cc(OC)c(OC)c(OC)c4)[C@H](OC)[C@@H](OC)[C@H]2C[C@H]31,inactive,
O[C@H]1c2ccccc2-c2c3c(cc4c2[C@@H]1NCC4)OCO3,inactive,
CC(C)=CC[C@H]1C[C@@]2(CC=C(C)C)C(=O)[C@](CC=C(C)C)(C(=O)C(C(=O)c3ccccc3)=C2O)C1(C)C,inactive,
C[C@]12CC[C@]3(C1)[C@H](CC2=O)C[C@@H](OC(=O)c1ccccc1)[C@H]1[C@](C)(C(=O)O)CCC[C@@]13C,inactive,
CC(=O)O[C@H]1c2ccccc2-c2c3c(cc4c2[C@@H]1N(C(C)=O)CC4)OCO3,inactive,

Compound,outcome,"activity change, negative = cytotoxic"
C=C1CC[C@@H](Br)C(C)(C)[C@]12CC=C(C)C(=O)C2,inactive,
COc1cc2c(cc1OC)[C@@H](c1ccc3c(c1)OCO3)C(C)C(C)C2=O (stereo partly specified),inactive,
C[C@H]1C=C[C@H]2CCCC[C@@H]2[C@H]1C(=O)[C@H]1CC2=C(C(=O)O)CCN2C1=O,inactive,
C/C(=C\[C@H](C)C(=O)/C=C/CC1CC(=O)NC(=O)C1)[C@@H]1OC(=O)/C=C/CC/C=C/C[C@@H](O)[C@@H]1C,inactive,
CC(C)[C@]12CC[C@@]3(C)[C@H](C)CC[C@H](O)[C@@]3(CC1)c1cc3c(cc12)[nH]c1ccccc13,inactive,
C/C=C1/CN2C3CC1C1C=CC(=O)N4c5ccccc5[C@@]3(C[C@@H]2C2=C[C@H]3C5CC6N(CC[C@@]67c6ccccc6N(C2=O)[C@@H]37)C/C5=C/C)[C@H]14 (stereo partly specified),inactive,
CC(C)=CCC[C@]12c3cc4c(cc3CC[C@@]1(C)[C@H](C)CC[C@@H]2O)[nH]c1ccccc14,inactive,
Oc1ccc(C2Oc3cc(O)c4c(c3[C@@H]2c2cc(O)cc(O)c2)[C@H]2C(c3ccc(O)cc3)c3c(O)cc5c(c3[C@H]2C4c2ccc(O)cc2)[C@H](c2cc(O)cc(O)c2)C(c2ccc(O)cc2)O5)cc1 (stereo partly specified),inactive,
COc1cc(O)c(C(=O)[C@@H]2[C@H](CC=C(C)C)C(C)=CC[C@H]2c2ccccc2)c(O)c1,inactive,
C=C(C)CC[C@H](Cc1c(O)cc(O)c2c1O[C@H](c1ccc(O)cc1)CC2=O)C(=C)C,inactive,
COc1cc(/C=C/C(=O)OC[C@@H](Cc2ccc(O)c(OC)c2)[C@@H](COC(=O)/C=C/c2ccc(O)c(OC)c2)Cc2ccc(O)c(OC)c2)ccc1O,inactive,
C=CC(CCCCC)C1C(=O)NC(=O)C1C(=O)C1C2C(C)CC(C(=O)O)CC2CC1(O)C(=O)/C=C/C (stereo unspecified),inactive,
C[C@]12CCC[C@](C)(C(=O)O)[C@@H]1CC[C@@]1(C)c3cocc3CC[C@H]21,inactive,
COc1c(O)cc2c(c1O)C(=O)c1c(coc1C)C2=O,inactive,
CC(C)C[C@@H]1c2c(O)c(C=O)c(O)c(C=O)c2O[C@]2(C)C=C[C@@H](C(C)C)C[C@H]12,inactive,
CO[C@H]1[C@@H](OC(=O)/C(C)=C\[C@@H]2O[C@@H]2[C@H]2O[C@H]2C)[C@H](O)[C@H](OCC23C[C@@H]4[C@H](C)CC[C@H]4C4(C=O)CC2C=C(C(C)C)C34C(=O)O)O[C@@H]1C (stereo partly specified),inactive,
C/C=C/C1C=CC2CC(C)CC(C)C2C1C(=O)CC(=O)NC(CO)C/C=C/CCCCC (stereo unspecified),inactive,
CC[C@H]1[C@H](C)[C@H](c2cc(OC)c(OC)cc2OC)[C@@H](C)[C@H](c2cc(OC)c(OC)cc2OC)[C@@]12C=C(OC)C(=O)C=C2OC,inactive,
